Data from PubChem BioAssay (EPA / NIEHS).
Active and inactive are the calls of the source. The calls were made as follows: active = hit-call score of the fitted dose curve at least 0.9, where 1 is the maximum; inactive = score below 0.9.

Legend:
[1] = ATG_NFI_CIS: Attagene CIS-FACTORIAL HepG2 Assay for human Nuclear Factor I (NFI) (AID 2282989); settings: HepG2 cis-regulatory reporter, NFI response element transcription; actives raise or lower the signal
Summary of the method: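 After transient transfection of HepG2 with cis-promoter reporter constructs and 24 h dosing, RNA is reverse-transcribed, amplified, 6-FAM end-labelled and HpaI-digested before capillary analysis. Bidirectional curve fitting against DMSO.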

[2] = molecular target: Myc proto-oncogene protein (Homo sapiens) (UniProt P01106); experiment: ATG_Myc_CIS: Attagene CIS-FACTORIAL HepG2 Assay for human Myelocytomatosis (Myc) Proto-Oncogene Transcription Factor (AID 2282990); settings: HepG2, Attagene cis-reporter transcription factor activity; actives raise or lower the signal
Summary of the method: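 After 24 h chemical treatment of HepG2 cells carrying multiplexed cis-regulated reporter constructs, reporter transcripts quantified by RT-PCR and capillary electrophoresis of fluorescent fragments. Gain or loss fitted against DMSO baseline.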

[3] = ATG_NF_kB_CIS: Attagene CIS-FACTORIAL HepG2 Assay for human Nuclear Factor Kappa B (NF-kB) (AID 2282991); settings: HepG2 Attagene cis-factorial NF-kB reporter mRNA; actives raise or lower the signal
Summary of the method: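 Multiplexed cis-reporter assay in transiently transfected HepG2. 24 h treatment; RNA isolated, RT-PCR, labelled fragments resolved by CE. DMSO baseline.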

[4] = ATG_NRF2_ARE_CIS: Attagene CIS-FACTORIAL HepG2 Assay for human Nuclear Factor Erythroid 2 Related Factor 2 (NFR2) response to Antioxidant Response Elements (ARE) (AID 2282992); settings: HepG2 Attagene ARE/NRF2 reporter, transcription factor activity; actives raise or lower the signal
Summary of the method: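 Transient MRTU transfection of HepG2; 24 h compound exposure; TriZol RNA, RT with oligo(dT), PCR, 6-FAM primer extension, HpaI cut, CE. Bidirectional fit vs DMSO.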

[5] = ATG_Oct_MLP_CIS: Attagene CIS-FACTORIAL HepG2 Assay for human Octamer-Binding Transcription Factor (Oct) (AID 2282993); settings: HepG2 Attagene cis-factorial Oct reporter, mRNA; actives raise or lower the signal
Summary of the method: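 Cells of the HepG2 line express promoter-controlled reporter sequences whose mRNA levels, after 24 h treatment, are measured by RT-PCR and capillary electrophoresis. Increases and decreases are scored relative to DMSO.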

[6] = molecular target: Cellular tumor antigen p53 (Homo sapiens) (UniProt P04637); experiment: ATG_p53_CIS: Attagene CIS-FACTORIAL HepG2 Assay for human p53 Transcription Factor (AID 2282994); settings: HepG2 p53 cis-element reporter, Attagene mRNA; actives raise or lower the signal
Summary of the method: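 HepG2, transient MRTU transfection (cis promoter elements, endogenous TFs); 24 h dosing; RNA isolation, RT-PCR, 6-FAM primer extension, HpaI digest, CE fluorescence; bidirectional fit vs DMSO.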

[7] = BSK_3C_TissueFactor: BioMAP Diversity Plus: 3C Assay for Tissue Factor Biomarker Activity (AID 2282997); settings: BioMAP 3C HUVEC, tissue factor biomarker readout; actives raise or lower the signal
Summary of the method: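 Endothelial monolayers (human umbilical vein, primary) are dosed, incubated 24 h, and assayed for Tissue Factor by ELISA; DMSO serves as negative control for bidirectional fitting.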

[8] = BSK_3C_uPAR: BioMAP Diversity Plus: 3C Assay for Urokinase-type plasminogen activator receptor (uPAR) Biomarker Activity (AID 2282998); settings: BioMAP 3C HUVEC, uPAR biomarker ELISA; actives raise or lower the signal
Summary of the method: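 Endothelial primary cells of human umbilical vein origin received test chemical; 24 h later uPAR was assayed by ELISA. Fitting was bidirectional, DMSO as negative control.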

[9] = BSK_3C_VCAM1: BioMAP Diversity Plus: 3C Assay for Vascular cell adhesion molecule 1 (VCAM1) Biomarker Activity (AID 2282999); settings: BioMAP 3C HUVEC, VCAM1 ELISA, cytokine-stimulated; actives raise or lower the signal
Summary of the method: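 Endothelial cells from human umbilical vein are treated with test chemical. At 24 h, VCAM-1 is measured by ELISA, and responses in either direction are fitted relative to DMSO.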

[10] = BSK_4H_Eotaxin3: BioMAP Diversity Plus: 4H Assay for Eotaxin 3 Biomarker Activity (AID 2283000); settings: primary human endothelial cells (HUVEC); actives raise or lower the signal
Summary of the method: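 ELISA quantitation of CCL26 (Eotaxin-3) protein from chemically dosed human vascular endothelial cells at 24 h; increases and decreases both scored relative to DMSO-treated baseline.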

Measured: AC50

Cellular tumor antigen p53 (Homo sapiens), sequence (P04637 whole entry, looked up): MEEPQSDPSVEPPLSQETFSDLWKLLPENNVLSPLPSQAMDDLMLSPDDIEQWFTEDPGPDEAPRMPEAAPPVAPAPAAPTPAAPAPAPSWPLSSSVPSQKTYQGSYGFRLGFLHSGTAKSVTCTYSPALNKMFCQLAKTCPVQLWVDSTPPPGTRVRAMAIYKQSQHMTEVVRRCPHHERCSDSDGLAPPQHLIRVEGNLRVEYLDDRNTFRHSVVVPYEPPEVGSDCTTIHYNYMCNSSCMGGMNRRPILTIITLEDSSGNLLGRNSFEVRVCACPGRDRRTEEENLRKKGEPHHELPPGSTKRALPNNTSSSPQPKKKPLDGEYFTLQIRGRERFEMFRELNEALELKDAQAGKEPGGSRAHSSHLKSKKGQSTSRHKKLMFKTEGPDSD
Myc proto-oncogene protein (Homo sapiens), sequence (P01106 whole entry, looked up, the tested form may be a part): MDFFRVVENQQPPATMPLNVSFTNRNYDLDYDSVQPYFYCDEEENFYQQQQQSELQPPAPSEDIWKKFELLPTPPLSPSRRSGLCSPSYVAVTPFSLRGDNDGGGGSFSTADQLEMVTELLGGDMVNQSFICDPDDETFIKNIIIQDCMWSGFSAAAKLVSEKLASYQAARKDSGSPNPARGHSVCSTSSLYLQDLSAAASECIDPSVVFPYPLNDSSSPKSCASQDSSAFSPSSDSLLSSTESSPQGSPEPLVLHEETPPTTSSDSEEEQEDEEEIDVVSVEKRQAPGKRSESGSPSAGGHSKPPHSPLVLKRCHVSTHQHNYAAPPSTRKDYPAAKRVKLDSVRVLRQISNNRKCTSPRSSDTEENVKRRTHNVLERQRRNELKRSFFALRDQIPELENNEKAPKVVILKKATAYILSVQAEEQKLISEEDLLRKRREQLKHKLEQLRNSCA

CCCCOCCOCCSC#N
active: [4] 16.7 µM
inactive: [1] | [2] | [3] | [5] | [6]

CCCCCCCCCCCCN
active: [3] 15 µM | [4] 17.8 µM
inactive: [1] | [2] | [5] | [6]

CC1(C)CCC(C)(C)c2cc(C(=O)Nc3ccc(C(=O)O)cc3)ccc21
active: [5] 100 µM | [6] 55.1 µM
inactive: [1] | [2] | [3] | [4]

C/C=C(\C)C(=O)OCc1ccccc1
inactive: [1] | [2] | [3] | [4] | [5] | [6]

CCCC(C)C=O (stereo not given)
inactive: [1] | [2] | [3] | [4] | [5] | [6]

COC(C(=O)O)c1ccccc1 (stereo not given)
inactive: [1] | [2] | [3] | [4] | [5] | [6]

CCc1ccc(C=O)cc1
inactive: [1] | [2] | [3] | [4] | [5] | [6]

C=CC(C)(C)O
inactive: [1] | [2] | [3] | [4] | [5] | [6]

CCCCCCCCCCCCN(CCCCCCCCCCCC)CCCCCCCCCCCC
inactive: [1] | [2] | [3] | [4] | [5] | [6]

CC1CCC2CC1C2(C)C (stereo not given)
inactive: [1] | [2] | [3] | [4] | [5] | [6]

O=C1CCCCCCCCCCOCCCCO1
active: [4] 167 µM
inactive: [1] | [2] | [3] | [5] | [6]

NC(=O)Nc1ccc(Cl)cc1
inactive: [1] | [2] | [3] | [4] | [5] | [6]

ClCCCl
inactive: [1] | [2] | [3] | [4] | [5] | [6]

CC(=O)c1c(C)cc(C(C)(C)C)cc1C
inactive: [1] | [2] | [3] | [4] | [5] | [6]

C=CCOc1nc(OCC=C)nc(OCC=C)n1
inactive: [1] | [2] | [3] | [4] | [5] | [6]

C[Si](O[Si](C)(C)C)O[Si](C)(C)C
inactive: [1] | [2] | [3] | [4] | [5] | [6]

O=C(Oc1ccccc1)c1ccc(O)cc1
inactive: [1] | [2] | [3] | [4] | [5] | [6]

CC(C=O)Cc1ccc(C(C)C)cc1 (stereo not given)
inactive: [1] | [2] | [3] | [4] | [5] | [6]

O=C(O)CCCCC1CCSS1 (stereo not given)
inactive: [1] | [2] | [3] | [5] | [6]
active: [4] 40 µM

CC(O)C(C)O (stereo not given)
inactive: [1] | [2] | [3] | [4] | [5] | [6]

Cc1cccc(C)c1C
inactive: [1] | [2] | [3] | [4] | [5] | [6]

CC(=O)OCCOC(C)=O
inactive: [1] | [2] | [3] | [4] | [5] | [6]

CC(CCO)CCc1ccccc1 (stereo not given)
inactive: [1] | [2] | [3] | [4] | [5] | [6]

Cc1ccc(S)cc1
active: [6] 65.1 µM
inactive: [1] | [2] | [3] | [4] | [5]

CCCC/C=C\CCCCCCCCCC=O
inactive: [1] | [2] | [3] | [4] | [5] | [6]

Cc1ccc(C=O)cc1
inactive: [1] | [2] | [3] | [4] | [5] | [6]

CCC(=O)OCCC(C)CCC=C(C)C (stereo not given)
inactive: [1] | [2] | [3] | [5] | [6]
active: [4] 63.9 µM

CCCCCCCCC
inactive: [1] | [2] | [3] | [4] | [5] | [6]

CCCc1ccccc1O
inactive: [1] | [2] | [3] | [4] | [5] | [6]

CCO[Si](CCCS)(OCC)OCC
inactive: [1] | [2] | [3] | [4] | [5] | [6]

c1ccc2[nH]ccc2c1
inactive: [1] | [2] | [3] | [4] | [5] | [6]

O=c1cc(-c2ccccc2)oc2cc(O)cc(O)c12
active: [3] 12.4 µM | [4] 2.2 µM | [6] 3.66 µM
inactive: [1] | [2] | [5]

CCCCCCCCCCCCCOS(=O)(=O)O
inactive: [1] | [2] | [3] | [4] | [5] | [6]

CCCCCCOC(=O)CC
inactive: [1] | [2] | [3] | [4] | [5] | [6]

C=CC[N+](C)(C)CC=C
inactive: [1] | [2] | [3] | [4] | [5] | [6]

CC(C)(C)C(=O)c1ccccc1
inactive: [1] | [2] | [3] | [4] | [5] | [6]

O=C1O[C@@H]2[C@@H](O)[C@H](O)O[C@@H]2[C@H]1O
inactive: [1] | [2] | [3] | [4] | [5] | [6]

CCCCCCCCCOC(C)=O
inactive: [1] | [2] | [3] | [4] | [5] | [6]

CC(=O)O[C@H](CC(=O)[O-])C[N+](C)(C)C
inactive: [1] | [2] | [3] | [4] | [5] | [6]

c1cc(C(c2ccc(OCC3CO3)cc2)c2ccc(OCC3CO3)cc2)ccc1OCC1CO1 (stereo not given)
active: [1] 10.1 µM | [3] 100 µM | [5] 24.8 µM | [6] 11.8 µM
inactive: [2] | [4]

CCCCN
inactive: [1] | [2] | [3] | [4] | [5] | [6]

CC(=O)Nc1ccc(C)cc1C
inactive: [1] | [2] | [3] | [4] | [5] | [6]

CC(C)c1cccc(O)c1
inactive: [1] | [2] | [3] | [4] | [5] | [6]

O=C(O)CN(CCN(CC(=O)O)CC(=O)O)CCN(CC(=O)O)CC(=O)O
inactive: [1] | [2] | [3] | [4] | [5] | [6]

CCC(C)(O)CCC=C(C)C (stereo not given)
inactive: [1] | [2] | [3] | [4] | [5] | [6]

C=C(C)[C@@H]1CCC2=CC(=O)C[C@@H](C)[C@]2(C)C1
inactive: [1] | [2] | [3] | [5] | [6]
active: [4] 80.7 µM

c1ccc(CCCc2ccccn2)cc1
inactive: [1] | [2] | [3] | [4] | [5] | [6]

C=C(C)C(=O)OCCOC(=O)CC(C)=O
inactive: [1] | [2] | [3] | [4] | [5] | [6]

CC1CC(OC(=O)c2ccccc2O)CC(C)(C)C1 (stereo not given)
inactive: [1] | [2] | [3] | [4] | [5] | [6]

O=C(O)CCCCCCCC(=O)O
inactive: [1] | [2] | [3] | [4] | [5] | [6]

OCC(CO)(CO)COCC(CO)(CO)CO
inactive: [1] | [2] | [3] | [4] | [5] | [6]

NCCCCCCN
inactive: [1] | [2] | [3] | [4] | [6]

C=C[C@@H](C)CCC=C(C)C
inactive: [1] | [2] | [3] | [4] | [6]

O=C(O)C[C@H](O)C[C@H](O)/C=C/c1c(C2CC2)nc2ccccc2c1-c1ccc(F)cc1
active: [3] 2.68 µM | [8] 0.289 µM | [10] 0.198 µM
inactive: all other assays above

CCn1c2ccccc2c2cc(N)ccc21
active: [4] 26.4 µM | [8] 1.82 µM
inactive: all other assays above

CC(C)CCCCCCCOC(=O)c1ccc(C(=O)OCCCCCCCC(C)C)c(C(=O)OCCCCCCCC(C)C)c1
inactive: [1] | [2] | [3] | [4] | [6]

CC1COc2ccccc2N1C(=O)C(Cl)Cl (stereo not given)
active: [4] 6.61 µM | [5] 30.6 µM | [8] 5.99 µM | [9] 11.3 µM | [10] 7.09 µM
inactive: [1] | [2] | [3] | [7]
